Test results reported in PubChem BioAssay AID1619 (SRMLSC, 2009).
Among all 220,000 compounds or so, about 830 (0.38%) were called active.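 How the source made its calls: active means compound inhibiting the enzyme by more than half at any dose during confirmatory dose-response retesting; inconclusive means strong single-dose inhibitors picked by rank but not retested; inactive means the rest.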 Not all results are given here. Results with a measured potency or affinity are listed apart.

Target: Leucine aminopeptidase (Plasmodium falciparum (isolate 3D7)) (UniProt Q8IL11)
Assay: P. falciparum M17LAP inhibitors, primary screen, biochemical, fluorogenic H-Leu-NHMec substrate, 1536-well (AID 1619);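 further: plate controls were full reaction with DMSO carrier for no effect and no enzyme background for full effect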
Details: recombinant M17LAP, H-Leu-NHMec fluorogenic kinetic assay; at 30 µM; active compounds read high

Sequence of Leucine aminopeptidase (Plasmodium falciparum (isolate 3D7)) (Q8IL11 whole entry, looked up): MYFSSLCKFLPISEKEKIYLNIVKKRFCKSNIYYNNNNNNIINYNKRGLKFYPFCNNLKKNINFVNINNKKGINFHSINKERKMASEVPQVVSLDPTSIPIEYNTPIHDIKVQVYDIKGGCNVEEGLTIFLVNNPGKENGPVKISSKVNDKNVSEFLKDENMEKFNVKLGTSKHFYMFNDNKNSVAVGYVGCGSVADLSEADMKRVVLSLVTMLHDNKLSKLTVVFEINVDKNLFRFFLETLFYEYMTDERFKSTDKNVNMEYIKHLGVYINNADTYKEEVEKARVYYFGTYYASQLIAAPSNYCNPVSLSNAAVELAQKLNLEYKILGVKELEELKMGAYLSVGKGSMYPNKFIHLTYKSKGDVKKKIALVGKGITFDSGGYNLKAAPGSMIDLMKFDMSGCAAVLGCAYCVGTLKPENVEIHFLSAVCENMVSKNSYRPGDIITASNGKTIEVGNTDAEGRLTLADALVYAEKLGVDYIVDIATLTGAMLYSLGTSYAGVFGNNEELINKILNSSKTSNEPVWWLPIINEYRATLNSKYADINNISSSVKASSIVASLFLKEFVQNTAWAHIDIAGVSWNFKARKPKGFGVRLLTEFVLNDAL

inhibition, inactive:
C=CCNC(=O)CCCc1ccccc1 11.4%, CC1CCCCN1C(=O)Cn1cnc2c1c(=O)n(C)c(=O)n2C (stereo unspecified) 0.19%, Cc1cc(-c2ccccc2)nc(Oc2cccc(C(F)(F)F)c2)c1S(C)(=O)=O -2.06%, COc1cccc(-n2nc3c(=S)[nH]nc(C)c3c2C)c1 -3.52%, O=C(O)COCC(=O)Nc1cc(C(F)(F)F)cc(C(F)(F)F)c1 -0.47%, COc1ccccc1NS(=O)(=O)c1ccc(NC(=O)c2ccncc2)cc1 -5.68%, COc1ccc(-c2cc(=O)c3c(O)c(OC)c(O)cc3o2)cc1 -3.88%, Cc1ccccc1-c1cc(=O)c2c(O)cccc2o1 -7.05%, COc1ccc(C2=NOC(C(=O)Nc3cc(C)on3)C2)cc1 (stereo unspecified) -16.7%, COC(=O)c1ccc(N2C(=O)CC(SCC(=O)Nc3ccc(OC)cc3)C2=O)cc1 (stereo unspecified) -6.08%, COc1ccccc1NC(=O)CSC1CC(=O)N(c2ccc3c(c2)OCO3)C1=O (stereo unspecified) 2.14%, COC(=O)[C@@]1(Cc2ccccc2)[C@H]2c3cc(C(=O)N4CCCC4)n(CCSCCO)c3C[C@H]2CN1C(=O)c1ccccc1 2.66%, CN(CCC#N)S(=O)(=O)c1ccc2[nH]cc(C(=O)NCCc3ccccc3)c(=O)c2c1 -16%, Cc1cc(Cl)ccc1C(=O)C1CCCN(C(=O)CCn2cnnn2)C1 (stereo unspecified) 5.92%, CCCc1[nH]nc2c1C(c1ccccc1OCC)C(C#N)=C(N)O2 (stereo unspecified) 8.34%, CCOc1ccccc1C1C(C#N)=C(N)Oc2n[nH]c(CC)c21 (stereo unspecified) 29.4%, CCOC(=O)N1CCC(N2C(=O)c3ccccc3C2Nc2ccc3c(c2)OCCO3)CC1 (stereo unspecified) -7.29%, CCn1c(-c2cc(-c3ccc(C)cc3)nc3ccccc23)n[nH]c1=S -3.9%, CCCCS(=O)(=O)N1CN(S(=O)(=O)CCCC)C2NC(=O)NC21 (stereo unspecified) 0.79%, CCCCc1cc(=O)oc2c(C)c(OCc3nn[nH]n3)ccc12 6.82%, CCCc1cc(=O)oc2c(C)c(OCc3nn[nH]n3)ccc12 -5.76%, O=C(NC1CCCCC1)c1ccccc1NC(=S)NC(=O)C1CC1 5.81%, S=C(Nc1ccccc1)Nc1ccccc1-n1cccc1 -5.63%, N#Cc1c(NC(=O)CSc2nc(N)cc(=O)[nH]2)sc2c1CCCCCC2 4.49%, Cn1cnnc1SCC(=O)Nc1sc2c(c1C#N)CCCCC2 11.7%, Cc1nnc(SCC(=O)Nc2sc3c(c2C#N)CCCC3)[nH]c1=O 52.5%, Cn1cnnc1SCC(=O)Nc1sccc1C#N -7.3%, N#Cc1c(NC(=O)CSC2=NCCS2)sc2c1CCCC2 19.2%, N#Cc1c(NC(=O)CSc2ncn(-c3ccccc3)n2)sc2c1CCCC2 9.47%, Cc1ccnc(SCC(=O)Nc2sc3c(c2C#N)CCCC3)n1 2.01%, Cc1csc(SCC(=O)Nc2sccc2C#N)n1 0.5%, O=C1CC(C(=O)NCc2ccccc2)C2(CCCC2)O1 (stereo unspecified) -0.86%, COc1ccc(C2C(C(=O)N3CCCCC3)c3ccccc3C(=O)N2C)cc1 (stereo unspecified) -0.86%, CCOC(=O)c1sc(NC(=O)CSc2nc(C)cc(C)c2C#N)c(C#N)c1C -17.4%, CCOC(=O)c1sc(NC(=O)CSc2nc(C)cc(C)n2)c(C#N)c1C -1.79%, Cc1ccc(OCC(=O)OC2CCS(=O)(=O)C2)cc1 (stereo unspecified) 1.23%, CN(C)c1ccc2c(=O)[nH][nH]c(=O)c2c1 5.67%, CN1C(=O)c2ccc(N3CCCC3)cc2C1=O 22.5%, O=C(Nc1ccc(Br)cc1Cl)NC1CC1 -4.66%, CC(CCc1ccccc1)NC(=O)c1cccs1 (stereo unspecified) -2.09%, Cc1ccc2c(CC(=O)N3CCN(S(=O)(=O)c4ccc5c(c4)OCCO5)CC3)coc2c1 -3.86%, Cc1ccccc1/C=N/NC(=O)Cn1nnc(N)n1 -9.27%, COc1ccc2sc(N(CCN(C)C)C(=O)/C=C/c3cccs3)nc2c1 1.07%, CC1=NN(C(=O)CSCc2ccccc2)C(O)(c2ccc(F)cc2)C1 (stereo unspecified) 6.76%, COC(=O)c1c(NC(=O)C2C3CCC(C3)C2C(=O)O)sc2c1CCCCC2 (stereo unspecified) 56.4%, CCOC(=O)c1c(NC(=O)C2C3CCC(O3)C2C(=O)O)sc2c1CCCC2 (stereo unspecified) 14.3%, CCOC(=O)c1c(NC(=O)C2CCCCC2C(=O)O)sc2c1CCCCC2 (stereo unspecified) 33.7%, COC(=O)c1c(NC(=O)C2CC2)sc2c1CCCC2 -6.73%, COc1ccc(NC(=S)N(CCN2CCOCC2)Cc2cc3cc4c(cc3[nH]c2=O)OCCO4)cc1 10.8%, Cc1nnc(SCC(=O)NC(=O)NCc2ccco2)s1 -1.14%, Cc1ccccc1Nc1nnc(SCC(=O)NCc2ccco2)s1 45.1%, CCOc1ccc(S(=O)(=O)c2c(C(=O)c3ccccc3)cnc3cc4c(cc23)OCCO4)cc1 1.82%, O=C(CCS(=O)(=O)Cc1ccccc1F)N1CCc2ccccc2C1 6.01%, COc1ccccc1N1CCN(c2ccc(N3C(=O)CCC3=O)cc2[N+](=O)[O-])CC1 -4.52%, COc1ccc(OCC#CCN2CC(C)OC(C)C2)cc1 (stereo unspecified) -3.27%, CC(C)(C)c1ccc2c(c1)OC(C(=O)N/N=C\c1ccc(-c3cccc(C(=O)O)c3)o1)CO2 (stereo unspecified) 7.12%, Nc1nonc1C(=O)N/N=C/c1ccc(-c2cccc(C(=O)O)c2)o1 30.2%, O=C(N/N=C/c1ccc(-c2ccc([N+](=O)[O-])cc2)o1)c1cccnc1 4.87%, O=C(N/N=C\c1ccc(-c2ccc([N+](=O)[O-])cc2)o1)C1COc2ccccc2O1 (stereo unspecified) 1.94%, CCOP(C)(=O)C1(C(=O)OCc2ccccc2)CC1 (stereo unspecified) -6.01%, COc1cccc(CNc2ccc([N+](=O)[O-])cc2C)c1 6.82%, CC(C)CN1C(=O)/C(=C/c2cccs2)NC1=S 35.9%, O=C1/C(=C/c2ccc(N3CCCC3)cc2)NC(=S)N1C1CC1 -10.7%, O=C(CC1C(=O)NCCN1C(=O)c1ccc(F)cc1)OCc1ccccc1 (stereo unspecified) -6.93%, Cc1ccc(CNC(=O)CN2CCCC(C)C2)cc1 (stereo unspecified) 8.72%, COc1ccc(-c2[nH]nc3c2C(c2ccoc2)C(C#N)=C(N)O3)cc1 (stereo unspecified) 27.9%, COc1cc(-c2[nH]nc3c2C(c2ccoc2)C(C#N)=C(N)O3)cc(OC)c1OC (stereo unspecified) 24%, Cc1[nH]nc2c1C(c1ccoc1)C(C#N)=C(N)O2 (stereo unspecified) 21.9%, COc1cccc(-c2[nH]nc3c2C(c2ccsc2)C(C#N)=C(N)O3)c1 (stereo unspecified) 35.3%, O=C(Nc1nnc(-c2ccccn2)o1)c1ccc(Br)cc1 8.43%, COCC(C)NC(=O)c1cc2cccc([N+](=O)[O-])c2[nH]1 (stereo unspecified) 11.6%, NC(=O)N[C@@H](Cc1c[nH]c2ccccc12)C(=O)OCC(=O)N1CCCCC1 -0.49%, O=C(O/N=C(\c1ccccc1)c1ccncc1)c1ccccc1Cl 3.91%, CC(C)Cn1c2ccccc2c2cc(C(=O)O)ccc21 1.66%, COc1ccc(-c2nc(N)n[nH]2)cc1 2.51%, COc1ccc(-c2csc(N)n2)cc1 -1.01%, Cc1ccc(S(=O)(=O)/N=C(\c2ccccc2)N(C)S(=O)(=O)c2ccc(C)cc2)cc1 -10.3%, Cc1cc(C)cc(NC(=O)C2CCCN(c3nc(C)cc(C)n3)C2)c1 (stereo unspecified) -13.6%, Cc1cccc(NC(=O)C2CCN(c3nc(C)cc(C)n3)CC2)c1 35.1%, Cc1cc(C(F)(F)F)nn1CC(=O)NNC(=S)Nc1cccc(Cl)c1 9.62%, CC1CCC/C(=N\NC(=S)NCc2ccccc2)C1 (stereo unspecified) 9.29%, CCCCOc1ncnc2c1[nH]c1ccc(OC)cc12 -0.91%, COCCOc1cc2ncnc(N3CCC(C(=O)O)CC3)c2cc1OCCOC 5.32%, Cc1cc(/C=C(/C#N)c2nc3ccccc3[nH]2)c(C)n1-c1ccccc1C(=O)O 23%, Cc1cc(/C=C(/C#N)c2nc3ccccc3[nH]2)c(C)n1-c1cccc([N+](=O)[O-])c1 -7.34%, COc1cccc(N2CCN(C(=S)NCCc3ccccc3)CC2)c1 -3.71%, CCOc1ccc(S(=O)(=O)NCCCN2CCOCC2)cc1 -8.49%, Cc1ccc2c(c1)N(C(C)C(=O)NCc1ccccn1)C(=O)CO2 (stereo unspecified) -7.53%, COc1cc(NC(=O)CSc2cc(C)c3cc(C)cc(C)c3n2)c(C(=O)O)cc1OC 15.4%, CCc1cc2ccccc2nc1SCC(=O)Nc1cc(C)on1 4.25%, COC(=O)CSc1ncnc2scc(-c3ccccc3)c12 -1.19%, COc1cc(NC(=O)CSc2nccc(C)n2)c(C(=O)O)cc1OC 43.1%, CCc1cc2c(C)ccc(C)c2nc1SCC(=O)Nc1c[nH]c(=O)[nH]c1=O 14.5%, COc1ccccc1NC(=O)CSc1nc2ccccc2cc1Cc1ccccc1 3.65%, COc1cc(NC(=O)CSc2ccccc2)c(C(=O)O)cc1OC 39.3%, O=C(CSc1ncnc2scc(-c3ccccc3)c12)Nc1ccc(C(=O)O)cc1 5.99%
